Test results published in PubChem BioAssay AID1159580 (chemical genetic matrix, 2015).
Where “and” joins values, the source holds several entries; their conditions need not be identical. Equal entries are not always repeated. About 2,000 (36%) of roughly 5,500 compounds were called active. Inconclusive results (about 18%) are left out. Cut-off read from the data, not from the text of the source: active = normalized growth mostly below about 0.91 (no sharp cut-off); inconclusive = no clear call, values can overlap the other calls; inactive = mostly above about 0.92. This is one part of the list.

Assay: chemical genetic growth profiling, strain panel (AID 1159580);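 note: tested at 20 µM; growth read once vehicle control cultures reached saturation at 30 °C; 1 = growth at the plate median or of vehicle wells; lower values mean less growth of the strain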
Conditions: S. cerevisiae deletion strains, growth OD

Measured: normalized growth

CC(C)NCC(O)c1ccc2ccccc2c1 (stereo not drawn)
inactive: locus YAL013W, strain DEP1, active compounds read low 1.02 | locus YAL021C, strain ccr4, active compounds read low 0.992 | locus YAL026C, strain drs2, active compounds read low 1.01 | locus YAL030W, strain snc1, active compounds read low 1 | locus YBL061C, strain skt5, active compounds read low 0.998 | locus YBR009C, strain hhf1, active compounds read low 0.985 | locus YBR021W, strain FUR4, active compounds read low 1.02 | locus YBR023C, strain chs3, active compounds read low 1 | locus YBR171W, strain sec66, active compounds read low 1 | locus YBR229C, strain ROT2, active compounds read low 1.01 | locus YBR231C, strain swc5, active compounds read low 0.99 | locus YBR279W, strain paf1, active compounds read low 0.998 | locus YCL011C, strain gbp2, active compounds read low 1 | locus YCL016C, strain dcc1, active compounds read low 1 | locus YCL029C, strain bik1, active compounds read low 0.999 | locus YCL061C, strain MRC1, active compounds read low 1.01 | locus YCL069W, strain vba3, active compounds read low 1 | locus YCR088W, strain abp1, active compounds read low 1.01 | locus YDL005C, strain med2, active compounds read low 0.999 | locus YDL035C, strain GPR1, active compounds read low 1.02 | locus YDL040C, strain nat1, active compounds read low 0.987 | locus YDL074C, strain BRE1, active compounds read low 1.04 | locus YDL101C, strain DUN1, active compounds read low 1.01 | locus YDL134C, strain PPH21, active compounds read low 1.02 | locus YDL185W, strain tfp1, active compounds read low 1 | locus YDL192W, strain arf1, active compounds read low 1 | locus YDR001C, strain nth1, active compounds read low 1 | locus YDR069C, strain doa4, active compounds read low 0.987 | locus YDR101C, strain arx1, active compounds read low 1.01 | locus YDR137W, strain rgp1, active compounds read low 0.987 | locus YDR159W, strain sac3, active compounds read low 0.971 | locus YDR162C, strain NBP2, active compounds read low 1.03 | locus YDR195W, strain ref2 0.966 | locus YDR297W, strain sur2, active compounds read low 0.998 | locus YDR318W, strain mcm21, active compounds read low 0.992 | locus YDR334W, strain swr1, active compounds read low 1 | locus YDR335W, strain msn5, active compounds read low 0.999 | locus YDR388W, active compounds read low 0.994 | locus YDR392W, strain spt3, active compounds read low 0.918 | locus YDR502C, strain sam2, active compounds read low 0.995 | locus YEL003W, strain gim4, active compounds read low 1.01 | locus YEL037C, strain rad23, active compounds read low 1 | locus YEL061C, strain CIN8 (second series), active compounds read low 0.996 | locus YEL061C, strain CIN8, active compounds read low 1 | locus YER015W, strain faa2, active compounds read low 0.992 | locus YER016W, strain bim1, active compounds read low 0.997 | locus YER110C, active compounds read low 0.994 | locus YER111C, strain swi4, active compounds read low 1 | locus YER155C, strain BEM2 (second series), active compounds read low 0.998 | locus YER155C, strain BEM2, active compounds read low 1.01 | locus YER167W, strain BCK2, active compounds read low 1.01 | locus YFR010W, strain ubp6, active compounds read low 1 | locus YGL078C, strain dbp3, active compounds read low 0.992 | locus YGL086W, strain mad1, active compounds read low 1 | locus YGL167C, strain pmr1, active compounds read low 1 | locus YGL173C, strain kem1, active compounds read low 0.999 | locus YGL227W, strain vid30, active compounds read low 0.992 | locus YGL240W, strain doc1, active compounds read low 0.995 | locus YGL248W, strain PDE1, active compounds read low 1.01 | locus YGL253W, strain hxk2, active compounds read low 0.998 | locus YGR135W, strain pre9, active compounds read low 0.983 | locus YGR252W, strain gcn5, active compounds read low 0.973 | locus YHR013C, strain ard1, active compounds read low 0.952 | locus YHR027C, strain rpn1, active compounds read low 1 | locus YHR030C, strain SLT2, active compounds read low 1.01 and 1.02 | locus YHR079C, strain IRE1 (second series), active compounds read low 0.99 | locus YHR079C, strain IRE1, active compounds read low 1.02 | locus YHR094C, strain hxt1, active compounds read low 0.99 | locus YHR129C, strain ARP1, active compounds read low 1.02 | locus YHR142W, strain chs7, active compounds read low 1 | locus YHR200W, strain rpn10, active compounds read low 0.994 | locus YIL066C, strain RNR3, active compounds read low 1.02 | locus YIL073C, strain SPO22, active compounds read low 1.01 | locus YIL125W, strain kgd1, active compounds read low 0.999 | locus YIR030C, strain dcg1, active compounds read low 0.998 | locus YJL092W, strain hpr5, active compounds read low 1.01 | locus YJL095W, strain BCK1 (second series), active compounds read low 0.999 | locus YJL095W, strain BCK1, active compounds read low 1.02 and 1.03 | locus YJL115W, strain asf1, active compounds read low 0.996 | locus YJL129C, strain trk1, active compounds read low 1.01 | locus YJL134W, strain LCB3, active compounds read low 1 | locus YJL154C, strain vps35, active compounds read low 0.992 | locus YJL164C, strain tpk1, active compounds read low 1 | locus YJL166W, strain qcr8, active compounds read low 1 | locus YJL168C, strain set2, active compounds read low 0.991 | locus YJL187C, strain SWE1 (second series), active compounds read low 1.03 | locus YJL187C, strain SWE1, active compounds read low 1 | locus YJR043C, strain POL32, active compounds read low 1.05
